Screening data (PubChem BioAssay)
This is a sample that favours compounds with a hit; in the whole collection about 0.58% have one here.
Yp Topo-I inh = blocks Yersinia pestis topoisomerase I activity | Y. pestis Topo-I cleavage product accumulation, plate reader | activity, % at 10 µM | hit rate 0.064% among 360,000; in the data active means activity above about 50%, passing the limit was not always enough; inconclusive means no clear call, values can overlap the other calls
FadD28 FP inh = inhibitors of Mycobacterium tuberculosis FadD28 bisubstrate binding. AID 588549. FadD28 bisubstrate probe binding, fluorescence polarization. inhibition, % at 12.5 µM. hit rate 0.22% among 360,000; in the data active means inhibition above about 8.5%, passing the limit was not always enough; inconclusive means no clear call, values can overlap the other calls
BH1578 lux ind = quorum light induction in luxS cqsA deficient V. cholerae | V. cholerae BH1578 lux reporter, luminescence, 6 h | activation, % at 18.7 µM | hit rate 0.16% among 350,000 | AID 588436; in the data active means activation mostly above about 9.7%, no sharp cut-off; inconclusive means no clear call, values can overlap the other calls; inactive means mostly below about 3.7%
TcdB inh = inhibitors of Clostridioides difficile toxin B glycohydrolase; hit rate 0.24% among 350,000; P18177; TcdB glycohydrolase enzymatic assay, plate reader; inhibition, % at 9.99 µM; in the data active means inhibition above about 10%
Target sequence (P18177 whole entry, looked up): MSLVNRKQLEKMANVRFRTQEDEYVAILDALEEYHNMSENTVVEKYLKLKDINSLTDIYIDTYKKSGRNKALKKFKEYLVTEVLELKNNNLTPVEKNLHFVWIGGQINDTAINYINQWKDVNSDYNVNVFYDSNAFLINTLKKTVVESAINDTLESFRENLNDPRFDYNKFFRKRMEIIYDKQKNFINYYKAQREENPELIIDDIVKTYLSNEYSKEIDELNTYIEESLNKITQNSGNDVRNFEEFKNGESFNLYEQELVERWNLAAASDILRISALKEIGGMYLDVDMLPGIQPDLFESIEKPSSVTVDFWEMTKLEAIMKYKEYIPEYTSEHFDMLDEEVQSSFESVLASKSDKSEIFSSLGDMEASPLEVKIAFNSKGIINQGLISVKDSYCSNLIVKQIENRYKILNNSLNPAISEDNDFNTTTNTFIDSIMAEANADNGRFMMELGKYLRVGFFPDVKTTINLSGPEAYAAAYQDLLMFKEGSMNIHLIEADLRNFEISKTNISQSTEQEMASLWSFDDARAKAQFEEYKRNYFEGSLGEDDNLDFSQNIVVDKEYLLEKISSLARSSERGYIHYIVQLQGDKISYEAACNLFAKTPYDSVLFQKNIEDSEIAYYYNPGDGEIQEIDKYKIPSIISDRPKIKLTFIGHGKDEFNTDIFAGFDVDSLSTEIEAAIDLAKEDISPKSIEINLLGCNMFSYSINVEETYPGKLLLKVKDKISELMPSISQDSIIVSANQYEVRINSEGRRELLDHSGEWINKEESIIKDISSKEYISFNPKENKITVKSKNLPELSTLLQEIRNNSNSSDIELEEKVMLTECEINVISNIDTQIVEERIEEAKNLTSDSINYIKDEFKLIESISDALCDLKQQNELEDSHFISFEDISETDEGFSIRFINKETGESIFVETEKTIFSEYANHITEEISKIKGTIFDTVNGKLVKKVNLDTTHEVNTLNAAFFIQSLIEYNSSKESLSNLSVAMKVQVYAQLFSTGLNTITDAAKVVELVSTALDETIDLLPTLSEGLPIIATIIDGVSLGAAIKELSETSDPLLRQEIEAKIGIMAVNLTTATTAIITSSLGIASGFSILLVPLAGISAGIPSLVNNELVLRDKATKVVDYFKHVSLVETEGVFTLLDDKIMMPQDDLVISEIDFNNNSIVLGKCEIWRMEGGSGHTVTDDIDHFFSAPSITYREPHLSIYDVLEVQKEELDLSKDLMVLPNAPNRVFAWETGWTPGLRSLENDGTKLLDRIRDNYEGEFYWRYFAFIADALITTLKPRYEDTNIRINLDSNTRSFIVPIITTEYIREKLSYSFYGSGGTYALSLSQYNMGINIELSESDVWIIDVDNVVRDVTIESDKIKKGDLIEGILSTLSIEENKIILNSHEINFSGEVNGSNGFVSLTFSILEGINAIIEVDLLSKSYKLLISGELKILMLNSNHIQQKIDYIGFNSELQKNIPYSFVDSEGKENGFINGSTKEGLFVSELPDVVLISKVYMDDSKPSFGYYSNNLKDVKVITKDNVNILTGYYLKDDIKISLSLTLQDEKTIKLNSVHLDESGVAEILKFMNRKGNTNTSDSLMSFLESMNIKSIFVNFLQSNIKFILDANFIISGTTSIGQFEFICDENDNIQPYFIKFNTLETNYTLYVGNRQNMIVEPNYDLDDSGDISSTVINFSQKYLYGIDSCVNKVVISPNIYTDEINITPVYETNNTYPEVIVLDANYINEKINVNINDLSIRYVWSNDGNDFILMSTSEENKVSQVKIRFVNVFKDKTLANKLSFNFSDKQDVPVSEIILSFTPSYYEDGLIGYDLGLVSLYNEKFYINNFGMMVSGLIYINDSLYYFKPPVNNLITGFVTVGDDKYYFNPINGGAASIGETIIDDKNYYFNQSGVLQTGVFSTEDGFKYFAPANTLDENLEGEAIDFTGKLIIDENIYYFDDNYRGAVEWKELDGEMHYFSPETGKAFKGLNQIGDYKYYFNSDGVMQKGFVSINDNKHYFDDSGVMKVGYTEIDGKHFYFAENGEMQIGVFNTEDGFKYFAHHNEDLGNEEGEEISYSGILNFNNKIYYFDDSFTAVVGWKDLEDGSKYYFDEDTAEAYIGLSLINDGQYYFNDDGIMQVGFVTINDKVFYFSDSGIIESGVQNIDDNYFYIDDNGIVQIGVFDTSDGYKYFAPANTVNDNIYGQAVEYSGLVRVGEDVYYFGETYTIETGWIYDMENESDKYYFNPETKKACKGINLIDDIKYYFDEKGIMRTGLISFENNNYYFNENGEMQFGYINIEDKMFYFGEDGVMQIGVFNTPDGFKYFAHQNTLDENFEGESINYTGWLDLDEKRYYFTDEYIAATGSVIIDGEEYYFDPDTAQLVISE
BioA inh = blocks M. tuberculosis BioA enzyme activity | hit rate 0.096% among 360,000 | purified M. tuberculosis BioA enzyme, plate reader | AID 602481 | inhibition, % at 9.99 µM; in the data active means inhibition above about 40%; inconclusive means no clear call, values can overlap the other calls
Of the large screens only hits and unclear results are named; the others gave an inactive call.

O=C(NCCc1ccccc1)c1ccc2c(=O)[nH]c3c(C(=O)NCC4CCCO4)sc(=S)n3c2c1 (stereo not given)	FadD28 FP inh 61
O=C(NCC1(c2ccccc2)CCCC1)C1(c2ccccc2)CCCC1	Yp Topo-I inh 68 (no result: TcdB inh, BioA inh)
Cc1cn2c(N)c(C=C3C=C(Cl)C(=O)C(Cl)=C3)c(=O)nc2s1	FadD28 FP inh 14.6 (no result: BioA inh)
O=C1NC(=S)NC1=Cc1ccc(O)cc1	TcdB inh 16
CCc1ccc(C(=O)Nn2c(C)nc3ccccc3c2=O)cc1	none
Cc1ccc(C(=O)Nc2ccc(O)cc2C(=O)O)cc1C	TcdB inh 20
CN(C)C(=O)c1cccc(-c2ccc3c(c2)[C@@H]2[C@@H](CCN2C(=O)C2CCCCC2)[C@H](CO)N3)c1	none (no result: Yp Topo-I inh, FadD28 FP inh, BH1578 lux ind, TcdB inh)
CC(C)CC(=O)OC(C)(C)[C@@H]1Cc2c(ccc3ccc(=O)oc23)O1	none
COc1cc(/C=C/C(=O)OCC(=O)NC(=O)NC(C)(C)C)ccc1O	TcdB inh 16
CCC(=O)N[C@H]1C=C[C@H](CC(=O)NCC2CC2)O[C@H]1CO	none (no result: Yp Topo-I inh, FadD28 FP inh, BH1578 lux ind, BioA inh)
Cn1ncc2c(Nc3ccc(Cl)cc3)ncnc21	none
CCC(=O)Nc1ccc2c(c1)OC[C@H](C)N(C(=O)c1cnccn1)C[C@@H](C)[C@H](OC)CN(C)C2=O	none (no result: Yp Topo-I inh, FadD28 FP inh, BH1578 lux ind)
O=C(NC1Cc2ccccc2C1)[C@H]1[C@H](CO)[C@H]2Cn3c(ccc(-c4ccccc4F)c3=O)[C@@H]1N2	none (no result: Yp Topo-I inh, FadD28 FP inh, BH1578 lux ind)
O=C([C@@H]1[C@@H](CO)[C@@H]2Cn3c(ccc(-c4cccnc4)c3=O)[C@H]1N2CC1CC1)N1CCCCC1	none (no result: Yp Topo-I inh, FadD28 FP inh, BH1578 lux ind)
Oc1ccc2c(ccc3[nH]cnc32)c1	TcdB inh 17 (no result: BioA inh)
CC(=O)Nc1cccc(/C(C)=N/Nc2ccc(S(=O)(=O)Nc3ccccc3C(=O)O)cc2[N+](=O)[O-])c1	FadD28 FP inh 18.9
COc1ccc(S(=O)(=O)Nc2cccc3c2O[C@H](CN(C)S(=O)(=O)c2ccc(Cl)cc2)[C@H](C)CN([C@@H](C)CO)C3=O)cc1	none (no result: Yp Topo-I inh, FadD28 FP inh, BH1578 lux ind)
COc1cc2cc3c(N)c(C(=O)NCc4ccco4)sc3nc2cc1OC	none (no result: TcdB inh)
Cc1ccccc1S(=O)(=O)NCC[C@H]1CC[C@H](NC(=O)C2CC2)[C@@H](CO)O1	none (no result: Yp Topo-I inh, FadD28 FP inh, BH1578 lux ind)
COc1ccc(-c2ccc3c(c2)[C@H]2[C@H](CCN2C(=O)CN2CCOCC2)[C@@H](CO)N3)cc1	TcdB inh 15 (no result: Yp Topo-I inh, FadD28 FP inh, BH1578 lux ind)
CC(C)N1CC2=C(OC(N)=C(C#N)C2c2cccnc2)/C(=C/c2cccnc2)C1 (stereo not given)	BioA inh 43 (no result: TcdB inh)
COc1ccccc1N(CCC#N)C(=O)CSc1nc(-c2ccccc2)cn1N	BH1578 lux ind 29 (no result: TcdB inh)
CCc1nc2ccc(C(=O)NCCCn3ccnc3)cn2c1N(C)Cc1cc2ccccc2s1	FadD28 FP inh 9.2
Cc1ccc(S(=O)(=O)/N=C(\N)Nc2nc(C)c3cc(C)ccc3n2)cc1	Yp Topo-I inh 58.0 (no result: TcdB inh)
CCc1nc2ccc(C(=O)NCCCn3ccnc3)cn2c1N(C)Cc1ccc(OC)cc1	none
Cc1ccc(S(=O)(=O)NC[C@@H]2CC[C@@H]3[C@@H](CN3Cc3cc(F)ccc3F)O2)cc1	none (no result: Yp Topo-I inh, FadD28 FP inh, BH1578 lux ind, BioA inh)
C[C@@H]1CN([C@H](C)CO)C(=O)c2cc(NC(=O)Nc3ccc(C(F)(F)F)cc3)ccc2O[C@@H]1CN(C)S(=O)(=O)c1cccs1	none (no result: Yp Topo-I inh, FadD28 FP inh, BH1578 lux ind, TcdB inh)
CN1CCN(C(=O)C[C@@H]2CC[C@H](NC(=O)Cc3ccccn3)[C@@H](CO)O2)CC1	none (no result: Yp Topo-I inh, FadD28 FP inh, BH1578 lux ind)
C[C@H](CO)N1C[C@H](C)[C@@H](CN(C)S(=O)(=O)c2cccs2)Oc2ccc(NC(=O)Nc3ccc(C(F)(F)F)cc3)cc2C1=O	FadD28 FP inh 27.3
O=C(CN1C(=O)S/C(=C\c2ccccn2)C1=O)Nc1ccccc1	none
CCCCCCCCCCCCN1[C@@H](CC(C)=O)c2cc(C(F)(F)F)ccc2S1(=O)=O	none (no result: TcdB inh)
C/C(=N\NC(=O)c1ccccc1Cl)c1c(O)n(C2CCCCC2)c(=O)[nH]c1=O	none
[O-][n+]1ccccc1/C=C/c1ccccc1	none (no result: BioA inh)
COc1cccc(NC(=O)Nc2nc(SC(C)(C)C)ns2)c1	FadD28 FP inh 21.4
Cc1cc(C(=O)COC(=O)Cc2n[nH]c(=O)c3ccccc23)c(C)n1-c1cccc(C(F)(F)F)c1	Yp Topo-I inh 66.9 (no result: TcdB inh)
CC(C)(C)C1CCc2nc(NC(=O)Cc3cn4ccsc4n3)sc2C1 (stereo not given)	Yp Topo-I inh 62 (no result: BH1578 lux ind, TcdB inh)
COCC(=O)N(C)C[C@@H]1Oc2cc(-c3ccccc3)ccc2S(=O)(=O)N([C@H](C)CO)C[C@H]1C	none (no result: Yp Topo-I inh, FadD28 FP inh, BH1578 lux ind)
COC(=O)c1sc2nc(SCc3ccccc3C)n(N)c(=O)c2c1C	TcdB inh 16 (no result: BioA inh)
C[C@@H]1CN([C@@H](C)CO)C(=O)c2cc(-c3cccnc3)cnc2O[C@@H]1CN(C)C(=O)Nc1ccc2c(c1)OCO2	none (no result: Yp Topo-I inh, FadD28 FP inh, BH1578 lux ind)
COc1ccc(/C=N/NC(=O)CSc2nnc(CCCc3ccc(OC)c(C)c3)o2)cc1	BH1578 lux ind 33.3 (no result: TcdB inh)
O=C(C[C@H]1CC[C@@H](NS(=O)(=O)c2ccccc2)[C@@H](CO)O1)NCc1ccccc1F	none (no result: Yp Topo-I inh, FadD28 FP inh, BH1578 lux ind)
CCOC(=O)c1ccc(N2C(=O)c3n[nH]c(C)c3C2c2ccc(OC)cc2)cc1 (stereo not given)	none (no result: TcdB inh)
COc1cc(Cn2c(-c3ccc(O)c(OC)c3)nc3ccccc32)ccc1O	TcdB inh 15 (no result: BioA inh)
Cc1ccc(NC(=O)CN2C(=O)S/C(=C/c3ccc(O)c([N+](=O)[O-])c3)C2=O)cc1C	FadD28 FP inh 31 (no result: BioA inh)
C[C@H](O)C#Cc1ccc2c(c1)O[C@@H](CN(C)CC1CCOCC1)[C@H](C)CN([C@H](C)CO)S2(=O)=O	none (no result: Yp Topo-I inh, FadD28 FP inh, BH1578 lux ind, TcdB inh)
COC(=O)/C=C/C(=O)Nc1ccc(O)c(Cl)c1	TcdB inh 31.0 (no result: BioA inh)
CCCNC(=O)C[C@H]1CC[C@@H]2[C@H](COc3ccc(NC(=O)c4cccc(Cl)c4)cc3C(=O)N2C)O1	none (no result: Yp Topo-I inh, FadD28 FP inh, BH1578 lux ind)
O=C(O)C[C@H]1CC[C@@H](NC(=O)Nc2ccccc2)[C@@H](CO)O1	none (no result: Yp Topo-I inh, FadD28 FP inh, BH1578 lux ind)
COc1ccc(NS(=O)(=O)c2cc(N=Nc3c(O)[nH]c(=O)[nH]c3=O)ccc2OC)cc1Br	none
C[C@H](CO)N1C[C@H](C)[C@H](CN(C)S(=O)(=O)c2cccs2)Oc2ccc(NC(=O)Nc3ccc(C(F)(F)F)cc3)cc2C1=O	none (no result: Yp Topo-I inh, FadD28 FP inh, BH1578 lux ind, TcdB inh)
Cc1[nH]ccc2c1[nH]c1cc(=O)ccc12	TcdB inh 10.3
C=CCn1c(SCC(=O)c2ccc(OC)cc2)nnc1-c1cc2cccc(OC)c2o1	Yp Topo-I inh 67.0 (no result: TcdB inh)
CC(=O)N1[C@@H]2Cn3c(ccc(-c4ccc(F)cc4)c3=O)[C@H]1[C@@H](C(=O)N(C)C)[C@@H]2CO	none (no result: Yp Topo-I inh, FadD28 FP inh, BH1578 lux ind)
Cc1ccc(-n2ncc3c2CC(C)(C)CC3NC(=O)CCc2ccncc2)cc1 (stereo not given)	none
CC1CCc2nc(NC(=O)Cc3cccs3)sc2C1 (stereo not given)	none (no result: TcdB inh)
CN(CCO)c1ccc(C=NNc2ccc([N+](=O)[O-])cc2S(=O)(=O)Nc2ccccc2C(=O)O)cc1	FadD28 FP inh 31.8
CC1(C)CCC[C@@]2(C)CC=C(C(=O)O)[C@@H]3C[C@]312	FadD28 FP inh 9.1
N#CC1=C(N)OC2=C(CN(Cc3ccccc3)C/C2=C\c2cccnc2)C1c1cccnc1 (stereo not given)	none (no result: TcdB inh)
CCCN(C)C[C@H]1OCCCC[C@H](C)Oc2ccc(NS(=O)(=O)c3ccc(F)cc3)cc2C(=O)N([C@@H](C)CO)C[C@@H]1C	none (no result: Yp Topo-I inh, FadD28 FP inh, BH1578 lux ind)
O=C(Nc1ccn(CCCN(CCCn2ccc(NC(=O)OCc3ccccc3)nc2=O)CCc2cc3ccccc3[nH]2)c(=O)n1)OCc1ccccc1	Yp Topo-I inh 77.0
C[C@H]1CN([C@@H](C)CO)C(=O)c2cc(NC(=O)C3CCCCC3)ccc2O[C@H]1CN(C)C	none (no result: Yp Topo-I inh, FadD28 FP inh, BH1578 lux ind)
